Experimental data: PubChem BioAssay AID2013 (Sanford-Burnham Center for Chemical Genomics, 2009)
Hit rate of the full screen: of about 290,000 compounds, about 370 (0.13%) were called active.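 The calls were made as follows: active = spots per cell inhibited over 60%, with over 100 cells counted and total cytoplasm intensity under 500,000; inconclusive = wells with under 100 cells, flagged as likely toxic; inactive = the rest.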 Many of the other results were omitted from the sample, so actives are more common in it than they were. Results with a measured potency or affinity are listed apart.

Molecular target: G-protein coupled receptor 55 (Homo sapiens) (UniProt Q9Y2T6)
Sequence (Q9Y2T6 whole entry, looked up): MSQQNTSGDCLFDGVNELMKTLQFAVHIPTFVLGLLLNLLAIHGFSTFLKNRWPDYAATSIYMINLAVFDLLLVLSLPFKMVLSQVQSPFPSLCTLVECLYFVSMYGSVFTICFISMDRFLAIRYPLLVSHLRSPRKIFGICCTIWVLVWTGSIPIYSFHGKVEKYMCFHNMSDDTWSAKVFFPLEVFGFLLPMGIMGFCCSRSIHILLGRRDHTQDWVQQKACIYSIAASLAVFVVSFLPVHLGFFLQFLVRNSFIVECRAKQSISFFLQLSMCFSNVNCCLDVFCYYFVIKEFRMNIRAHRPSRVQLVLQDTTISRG
Experiment: GPR55 antagonists blocking LPI-driven arrestin recruitment, primary screen, imaging, U2OS, beta-arrestin-GFP, LPI agonist (AID 2013);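 also: U2OS cells stably carrying GPR55 and arrestin-GFP stimulated by 5 µM LPI near EC80; imaged beta-arrestin-GFP aggregate spots per cell after agonist stimulation; plate controls were LPI-stimulated DMSO wells for no effect and DMSO wells without LPI for full effect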
Conditions: U2OS GPR55 beta-arrestin-GFP translocation imaging, LPI antagonism; at 10 µM; stronger effect = higher value

inhibition, inactive:
Cc1cccn2c(=O)c3cc(C(=O)NC4CCCC4)c(=N)n(C4CCCCC4)c3nc12 19.8%, CC(Nc1c([N+](=O)[O-])c(=O)oc2ccccc12)C(Cl)c1ccccc1 (configuration not stated) 22%, S=C1Cc2ccccc2N1 -4.5%, COc1ccc(-c2nn(-c3ccccc3)cc2/C=C2/SC(=S)N(Cc3ccco3)C2=O)c(C)c1 13.6%, O=C(OCn1ncc(Br)c(Br)c1=O)c1c(F)cccc1F -5.4%, C#CCNC(=O)C1=C[C@@H](c2csc3ccccc23)[C@H](CCCO)[C@@H](OCC)O1 14.1%, CCN(CC)CCNC(=O)c1cc2c(s1)-c1ccccc1SC2 15.9%, O=C(CN1CCN(C(=O)c2ccco2)CC1)Nc1ccc(F)cc1F 10.4%, CN(/C(=N/S(=O)(=O)c1ccccc1)c1ccccc1)S(=O)(=O)c1ccccc1 5.7%, COc1ccc(C2Nc3cc(OC)ccc3-n3cccc32)cc1 (configuration not stated) 8.6%, Cc1cc(C)c(C)c(OCCN2CC(C)OC(C)C2)c1 (configuration not stated) -23.1%, COC(=O)c1cc2c(=O)n3cccc(C)c3nc2n(Cc2cccnc2)c1=N -5.2%, CCCc1ccc(Oc2cn[nH]c2-c2ccc(O)c(C)c2O)cc1 20.9%, C=CCNC(=O)/C(C#N)=C/c1ccccc1[N+](=O)[O-] 13.3%, Cn1c(-c2sccc2OCc2ccccc2)n[nH]c1=S 6.8%, Cc1ccc(N/N=C(\C#N)C(=N)N2CCCCCC2)cc1 -5%, Cc1ccc(N2C(=O)CC(N(CCc3ccccc3)C(=S)Nc3ccc(N(C)C)cc3)C2=O)cc1 (configuration not stated) 0.8%, CCCCS(=O)(=O)Nc1ccc(Cc2ccncc2)cc1 14.3%, CC(C)C[C@H](NC(=O)c1[nH]cnc1C(=O)Nc1ccc(CNC(=O)OC(C)(C)C)cc1)C(=O)OCc1ccccc1 7%, N#Cc1c(Cl)nc(SCc2ccccc2)nc1-c1ccccc1 -1.5%, Cc1ccc(NC(=S)N(CCCN2CCOCC2)Cc2ccccn2)cc1 9.5%, CCOC(=O)C1=C(C)NC(=O)NC1c1ccccc1Cl (configuration not stated) 14%, CCOC(=O)c1cc(C#N)c(Oc2cccc(C(F)(F)F)c2)nc1-c1ccccc1 10%, Cc1noc(NS(=O)(=O)c2ccc(NC(=O)c3cc(-c4ccccc4Cl)nc4ccccc34)cc2)c1C 14.9%, Cc1ccc(Nc2cc(C)nc(NCc3ccccc3)n2)cc1 26.1%, CCc1ccc(CN2CCC(n3nccc3NC(=O)c3ccccc3)CC2)o1 -3.9%, CCn1cc(CN2CCC(C(=O)Nc3ccc(Oc4ccccc4)nc3)CC2)cn1 17%, CCc1nc(C)cn1S(=O)(=O)c1ccc([N+](=O)[O-])cc1 0.5%, O=C(NCc1cccnc1)C(=O)Nc1ccc([N+](=O)[O-])cc1 -2.9%, O=C(CO/N=C1\CCCc2nonc21)Nc1ccccc1Cl 0.5%, CCCCn1c(=O)[nH]c(=O)c2c1nc(CN1C(=O)c3ccccc3S1(=O)=O)n2CCC 8.3%, Cc1cccc(NC(=S)N2CCC(NC(=O)c3ccco3)CC2)c1 7.3%, CCOc1ccc(C(=O)NC(=S)N(Cc2ccccc2)Cc2ccccc2)cc1 8.8%, O=C(Nc1ccccc1N1CCOCC1)c1cccnc1Cl 3.4%, CCCCOC(=O)CSC(=S)N(C)Cc1cccs1 -12.9%, Cc1noc(C)c1CN(C(=S)NC1CC1)c1ccccc1 4.1%, Cc1nnc(SCC2=C(C(=O)O)N3C(=O)C(NC(=O)C(C)n4nc(C(F)(F)F)cc4C)C3SC2)s1 (configuration not stated) 0.4%, COc1ccc(S(=O)(=O)N(CC(=O)NCc2ccncc2)c2cc(C)cc(C)c2)cc1OC 14.3%, CN(C)S(=O)(=O)c1ccc(N)c([N+](=O)[O-])c1 16.6%, CCCCn1c(NC(=O)c2ccccc2)c(C#N)c2nc3ccccc3nc21 -12.6%, CCOC(=O)c1c(CSc2nc(C)cc(C)c2C#N)n(C)c2cc(Br)c(OC(C)=O)cc12 1.8%, COc1cccc(NCc2cc3c(C(C)(C)C)nn(-c4ccccc4)c3[nH]c2=O)c1 22.7%, C/C(=N/NC(=O)CNC(=O)c1cccnc1)c1cccc([N+](=O)[O-])c1 -4.3%, CN(C)c1ccc(/C=C/c2ccc3ccccc3[n+]2C)cc1 5.6%, CC(C)Sc1cc(N2CCCC2)nc(-c2ccccc2Cl)n1 7.8%, COc1ccc(NS(=O)(=O)c2ccc3nc(COc4ccc(C#N)cc4)[nH]c3c2)cc1 6%, COc1ccc(/C=N/NC(=O)c2cc(C34CC5CC(CC(C5)C3)C4)[nH]n2)cc1O 49.4%, COc1ccc2cc(C(=O)N/N=C/c3sc4ccccc4c3O)ccc2c1 4.9%, Cc1cc(NC(=O)CN(C)S(=O)(=O)c2cnc[nH]2)ccc1Br 0.7%, O=C(NCCc1ccccc1)C1COc2ccccc2O1 (configuration not stated) 5.5%, N#C/C(=C\C=C\c1ccccc1[N+](=O)[O-])C(=O)NCc1ccccc1 11.1%, CC1=NN(c2ccccc2)C(=O)/C1=C/C=C/c1ccccc1 5.8%, O=C(COC(=O)C1CC2C=CC1C2)Nc1cccc(S(=O)(=O)N2CCOCC2)c1 (configuration not stated) -10.4%, O=C1/C(=C\c2ccc(O)c(O)c2)C(c2ccccc2)=NN1c1ccccc1 -3.8%, CCn1c(SCC(N)=O)nc2c(c1=O)C1(CCCC1)Cc1ccccc1-2 1.3%, COc1ccc(-c2cc(C(=O)N3CCN(c4ccccc4O)CC3)c3ccccc3n2)cc1OC 13.3%, CCN1CCN(C(c2cccc(OC)c2OC)c2nnnn2Cc2ccco2)CC1 (configuration not stated) -6.5%, CCN1C(=S)N[C@@H](c2cccc(F)c2)C(C(=O)OC)=C1C 4.1%

inhibition, active:
O=C(NC(=S)NCCC1=CCCCC1)c1ccccc1Br 74.9%, c1ccc(CN2CCC(Nc3nc(-c4cccs4)nc4ccccc34)CC2)cc1 84.6%, O=C(Nc1ccc(C(O)(C(F)(F)F)C(F)(F)F)cc1)c1ccc(Cl)c([N+](=O)[O-])c1 88.6%, CCCN1C(=O)/C(=C/c2c(N3CCNC(=O)C3CC(=O)OCC)nc3c(C)cccn3c2=O)SC1=S (configuration not stated) 88.9%
